# The source made the active and inactive calls.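 The calls were made as follows, unless noted: active = fluorescence slope higher than the sample average by over 3 SD (cut at about -0.22 in these data, passing the limit was not always enough); inactive = the rest.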
# Test system: not listed separately
# Assay: endothelial E-selectin expression blockers – imaging, HUVEC, immunofluorescence, MLSMR starter and 10KST1 sets, primary screen (AID 487;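 active = visually confirmed hit in the image check and inhibition above 20%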;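 as to inhibition: signal is fraction of cell area covered by stained E-selectin grains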;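 as to nuclei count: 100% = median nuclei count of all wells on the same plate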)
# Conditions: HUVEC TNFalpha-induced E-selectin immunofluorescence imaging, at 2 µM; inhibition: stronger effect = higher value; nuclei count: measured here: cell number, toxicity
Compound,inhibition,nuclei count [%]
O=C(c1ccco1)N1CCN(c2nc(C(F)(F)F)nc3c2nnn3Cc2ccccc2)CC1,-10.1% (inactive),103
O=C(CSc1nnc(SCc2ccc(Cl)cc2)s1)N1CCN(C(=O)c2ccco2)CC1,-194% (inactive),152
CCOC(=O)CCNC(=O)Nc1ccc2nc(C)n(Cc3ccccc3Cl)c(=O)c2c1,-33.8% (inactive),104
CC(=O)N1CCN(c2ccc(NC(=O)c3ccc(C(C)(C)C)cc3)cc2)CC1,-186% (inactive),135
COc1ccc(-n2cnnc2SCCC#N)cc1,-115% (inactive),122
O=S(CC(O)COCc1ccc(Cl)cc1)c1ccccn1 (stereo not given),-37% (inactive),127
CN1C(=O)C(O)(CC(=O)c2ccc(F)cc2)c2cc(Br)ccc21 (stereo not given),16.6% (inactive),97.6
CCn1cc(C(=O)NCC2CCCO2)c(=O)c2cc(S(=O)(=O)N(C)C)ccc21 (stereo not given),-50.6% (inactive),117
OC1(c2cccc(C(F)(F)F)c2)CCNCC1,-19% (inactive),118
N#Cc1c(N2CCCC2)nc(N)c2c(N)nc(N3CCCC3)cc12,-144% (inactive),160
COc1ccc2cc(CN(Cc3ccco3)C(c3nnnn3C3CCCCC3)C(C)C)c(=O)[nH]c2c1 (stereo not given),-147% (inactive),125
COc1ccc(C2CC(c3ccc(C)cc3)Nc3ncnn32)cc1 (stereo not given),30.7% (inactive),98.3
Cc1cc(NC(=O)C23CCC(C)(C(=O)O2)C3(C)C)no1 (stereo not given),-22.3% (inactive),111
Cc1cc(C)cc(NC(=O)c2nnn(Cc3cc(C)ccc3C)c2N)c1,-5.5% (inactive),125
CC1=C(C(=O)OC(C)C)C(C2CC=CCC2)NC(=O)N1 (stereo not given),35.9% (inactive),98.9
O=C1NC(c2ccco2)Nc2ccccc21 (stereo not given),-84.8% (inactive),107
CCOC(=O)Cc1csc(NC(=O)CSc2nnc(-c3ccncc3)n2Cc2ccco2)n1,-61.4% (inactive),122
CC1=C(C(=O)N2CCOCC2)C(c2ccsc2)C2=C(CCCC2=O)N1 (stereo not given),-11.7% (inactive),110
Cc1c(C(=O)NCc2ccoc2)oc2ccc3c(c12)C(=O)CC(C)(C)O3,7.9% (inactive),103
COc1ccc(C(O)Cn2c(=N)n(CCCN(C)C)c3ccccc32)cc1 (stereo not given),-30.3% (inactive),112

Compound,inhibition,nuclei count [%]
COc1ccccc1CC(=O)Nc1ccc(OC)c(OC)c1,-157% (inactive),118
CCc1nnc(NC(=O)c2ccc(S(=O)(=O)NCC(C)C)cc2)s1,-73.7% (inactive),210
CCOc1ccc(NC(=O)CN2CCN(CC(=O)c3ccc(OCC)cc3)CC2)cc1,-73% (inactive),112
COc1ccc(OC)c(C(=O)c2ccc(C(=O)O)cc2)c1,-71.4% (inactive),110
COCCN(CC(=O)Nc1ccccc1C)S(=O)(=O)c1ccc(S(=O)(=O)N2CCCC2)cc1,-18.2% (inactive),69.8
Cc1ccc(C)c(N2CCN(CCCNC(=O)Cn3cc4c(n3)CCCCC4)CC2)c1,-60.6% (inactive),110
Nc1cccc2c1C(=O)N(c1ccccc1)C2=O,13.9% (inactive),107
CC(C)COc1ccc(-c2nnn(CC(=O)N3CCCC3)n2)cc1,19.6% (inactive),109
CCOc1cc(C2NC(=O)N(C)C(C)=C2C(=O)OC)cc(Br)c1O (stereo not given),-13.7% (inactive),104
C/C(=C\C(=O)c1ccc(F)cc1)Nc1ccc(N2CCOCC2)cc1,-1.4% (inactive),99.6
CCC(C)NC(=O)CS(=O)(=O)Cc1nc(-c2cccc(OC)c2)oc1C (stereo not given),-44.8% (inactive),107
COc1ccc(/C=N/n2cnnc2SCc2ccc(OC)cc2)cc1,-27.7% (inactive),108
CCOc1ccc(C2CC(c3ccccc3C)n3nc(N)nc3N2)cc1 (stereo not given),-43.7% (inactive),90.1
COc1ccccc1-c1nnc(SCC(=O)N2CC(C)CC(C)C2)o1 (stereo not given),28% (inactive),94.8
Cc1ccnc(NC(=O)C2CCCN(S(=O)(=O)c3cnc[nH]3)C2)c1 (stereo not given),-81.7% (inactive),110
Cc1cc(C)c2cc3c(ccn3C3OC[C@H](O)[C@H](O)[C@H]3O)cc2n1 (stereo not given in full),-106% (inactive),95.9
CC(=O)NCc1cccc(CNC(C)=O)n1,-92.7% (inactive),101
Cc1ccc2[nH]c(=O)c(C(c3nnnn3CCc3ccccc3)N3CCOCC3)cc2c1 (stereo not given),-38.7% (inactive),95.6
O=c1c2ccc(-c3nnc4n3-c3ccccc3SC4)cc2nc2n1CCCCC2,-41.6% (inactive),116
Cc1sc2nc(SCC(=O)NCCO)n(C)c(=O)c2c1C,4.8% (inactive),112

# Target: Voltage-gated potassium channel subunit beta-2 (Rattus norvegicus) (UniProt P62483)
# Assay: inhibitors of rat Kvbeta2 reductase activity – biochemical, NADPH fluorescence, primary screen (AID 622);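 also: slope of raw intensity against log time taken from 70 to 1610 s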
# Conditions: recombinant KvBeta, 4-cyanobenzaldehyde reduction, at 10 µM, stronger effect = higher value
# Sequence of Voltage-gated potassium channel subunit beta-2 (Rattus norvegicus) (P62483 whole entry, looked up): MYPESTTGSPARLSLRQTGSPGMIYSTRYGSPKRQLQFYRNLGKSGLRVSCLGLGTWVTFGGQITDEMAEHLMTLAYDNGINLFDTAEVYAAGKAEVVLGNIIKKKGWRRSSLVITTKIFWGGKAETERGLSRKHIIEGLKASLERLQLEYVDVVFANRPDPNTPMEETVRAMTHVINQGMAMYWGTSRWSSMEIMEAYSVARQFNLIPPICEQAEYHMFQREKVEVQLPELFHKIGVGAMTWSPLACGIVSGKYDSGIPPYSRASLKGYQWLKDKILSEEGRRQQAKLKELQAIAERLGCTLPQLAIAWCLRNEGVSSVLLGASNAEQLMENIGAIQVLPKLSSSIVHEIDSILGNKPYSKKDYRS
row,Compound,fluorescence slope
1,O=C(c1ccco1)N1CCN(c2nc(C(F)(F)F)nc3c2nnn3Cc2ccccc2)CC1,-0.484 (inactive)
2,O=C(CSc1nnc(SCc2ccc(Cl)cc2)s1)N1CCN(C(=O)c2ccco2)CC1,-0.519 (inactive)
3,CCOC(=O)CCNC(=O)Nc1ccc2nc(C)n(Cc3ccccc3Cl)c(=O)c2c1,-0.366 (inactive)
4,CC(=O)N1CCN(c2ccc(NC(=O)c3ccc(C(C)(C)C)cc3)cc2)CC1,-0.494 (inactive)
5,COc1ccc(-n2cnnc2SCCC#N)cc1,-0.549 (inactive)
6,O=S(CC(O)COCc1ccc(Cl)cc1)c1ccccn1 (stereo not given),-0.442 (inactive)
7,CN1C(=O)C(O)(CC(=O)c2ccc(F)cc2)c2cc(Br)ccc21 (stereo not given),-0.436 (inactive)
8,CCn1cc(C(=O)NCC2CCCO2)c(=O)c2cc(S(=O)(=O)N(C)C)ccc21 (stereo not given),-0.465 (inactive)
9,OC1(c2cccc(C(F)(F)F)c2)CCNCC1,-0.281 (inactive)
10,N#Cc1c(N2CCCC2)nc(N)c2c(N)nc(N3CCCC3)cc12,-0.0789 (active)
11,COc1ccc2cc(CN(Cc3ccco3)C(c3nnnn3C3CCCCC3)C(C)C)c(=O)[nH]c2c1 (stereo not given),-0.451 (inactive)
12,COc1ccc(C2CC(c3ccc(C)cc3)Nc3ncnn32)cc1 (stereo not given),-0.524 (inactive)
13,Cc1cc(NC(=O)C23CCC(C)(C(=O)O2)C3(C)C)no1 (stereo not given),-0.612 (inactive)
14,Cc1cc(C)cc(NC(=O)c2nnn(Cc3cc(C)ccc3C)c2N)c1,-0.564 (inactive)
15,CC1=C(C(=O)OC(C)C)C(C2CC=CCC2)NC(=O)N1 (stereo not given),-0.322 (inactive)
16,O=C1NC(c2ccco2)Nc2ccccc21 (stereo not given),-0.344 (inactive)
17,CCOC(=O)Cc1csc(NC(=O)CSc2nnc(-c3ccncc3)n2Cc2ccco2)n1,-0.595 (inactive)
18,CC1=C(C(=O)N2CCOCC2)C(c2ccsc2)C2=C(CCCC2=O)N1 (stereo not given),-0.408 (inactive)
19,Cc1c(C(=O)NCc2ccoc2)oc2ccc3c(c12)C(=O)CC(C)(C)O3,-0.531 (inactive)
20,COc1ccc(C(O)Cn2c(=N)n(CCCN(C)C)c3ccccc32)cc1 (stereo not given),-0.587 (inactive)

row,Compound,fluorescence slope
1,COc1ccccc1CC(=O)Nc1ccc(OC)c(OC)c1,-0.466 (inactive)
2,CCc1nnc(NC(=O)c2ccc(S(=O)(=O)NCC(C)C)cc2)s1,-0.491 (inactive)
3,CCOc1ccc(NC(=O)CN2CCN(CC(=O)c3ccc(OCC)cc3)CC2)cc1,-0.397 (inactive)
4,COc1ccc(OC)c(C(=O)c2ccc(C(=O)O)cc2)c1,-0.508 (inactive)
5,COCCN(CC(=O)Nc1ccccc1C)S(=O)(=O)c1ccc(S(=O)(=O)N2CCCC2)cc1,-0.416 (inactive)
6,Cc1ccc(C)c(N2CCN(CCCNC(=O)Cn3cc4c(n3)CCCCC4)CC2)c1,-0.619 (inactive)
7,Nc1cccc2c1C(=O)N(c1ccccc1)C2=O,-0.0636 (active)
8,CC(C)COc1ccc(-c2nnn(CC(=O)N3CCCC3)n2)cc1,-0.564 (inactive)
9,CCOc1cc(C2NC(=O)N(C)C(C)=C2C(=O)OC)cc(Br)c1O (stereo not given),-0.611 (inactive)
10,C/C(=C\C(=O)c1ccc(F)cc1)Nc1ccc(N2CCOCC2)cc1,-0.532 (inactive)
11,CCC(C)NC(=O)CS(=O)(=O)Cc1nc(-c2cccc(OC)c2)oc1C (stereo not given),-0.523 (inactive)
12,COc1ccc(/C=N/n2cnnc2SCc2ccc(OC)cc2)cc1,-0.348 (inactive)
13,CCOc1ccc(C2CC(c3ccccc3C)n3nc(N)nc3N2)cc1 (stereo not given),-0.586 (inactive)
14,COc1ccccc1-c1nnc(SCC(=O)N2CC(C)CC(C)C2)o1 (stereo not given),-0.411 (inactive)
15,Cc1ccnc(NC(=O)C2CCCN(S(=O)(=O)c3cnc[nH]3)C2)c1 (stereo not given),-0.564 (inactive)
16,Cc1cc(C)c2cc3c(ccn3C3OC[C@H](O)[C@H](O)[C@H]3O)cc2n1 (stereo not given in full),-0.0157 (active)
17,CC(=O)NCc1cccc(CNC(C)=O)n1,-0.432 (inactive)
18,Cc1ccc2[nH]c(=O)c(C(c3nnnn3CCc3ccccc3)N3CCOCC3)cc2c1 (stereo not given),-0.482 (inactive)
19,O=c1c2ccc(-c3nnc4n3-c3ccccc3SC4)cc2nc2n1CCCCC2,-0.414 (inactive)
20,Cc1sc2nc(SCC(=O)NCCO)n(C)c(=O)c2c1C,-0.343 (inactive)

# Source: PubChem BioAssay
